A selection: hits, their analogues and other compounds. The true share with any hit is near 0.5%.
AddAB inh – growth inhibition of E. coli expressing H. pylori AddAB, primary screen, AddAB inhibitor project, absorbance; inhibition, % at 11.9 µM; 330,000 compounds, 0.29% hits; AID 435030, 2010; in the data active means inhibition above about 12%;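 further: 0% = vehicle wells of infected cells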
Tat export inh – E. coli Tat export inhibitors, primary screen, MC4100, TorA-mCherry reporter, fluorescence, single point; inhibition, % at 10 µM; 340,000 compounds, 0.036% hits; AID 488895, 2010;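 active means mean replicate inhibition at least 50% and at least half of replicates individually reaching 50%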;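 further: exported cargo escapes ClpAP degradation while cytoplasmic cargo is degraded and loses fluorescence; 0% = median of neutral control wells and 100% = median of NaSCN control wells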
E coli growth-1 – E. coli growth inhibition, primary screen, OD600. Escherichia coli growth, 23 h; active compounds read low. OD600 absorbance (concentration not given with the values). 330,000 compounds, 0.21% hits;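 active means OD600 absorbance below the run mean of sample wells minus 3.6 SD, in any replicate, cut at about 0.56 in these data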
phage Ecoli inh – growth loss of phage-infected E. coli, primary screen, RecBCD inhibitor project, absorbance, with phage, HTS. 360,000 compounds, 0.26% hits. inhibition, % at 11.9 µM; in the data active means inhibition above about 11%
E coli growth-2 – E. coli V3065 growth inhibition, primary screen, counter-screen for AddAB inhibitor project, absorbance, OD600. 18 h. inhibition, % at 11.9 µM. 330,000 compounds, 0.27% hits;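 active means inhibition above the campaign's mean inhibition across all tested compounds plus 3 SD, cut at about 9.9% in these data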;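 further: uninfected addAB+ strain grown without phage in ampicillin broth; 0% = DMSO wells and 100% = ciprofloxacin 0.95 µg/ml wells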
Numbers without * were called inactive; i = inactive; . = not tested or not shown.

SMILES	AddAB inh	Tat export inh	E coli growth-1	phage Ecoli inh	E coli growth-2
CCOC(=O)C1C2COc3ccc(Br)cc3C2N2C(=O)N(c3ccc(Cl)cc3)C(=O)[C@@]12C (stereo partly specified)	.	.	0.72	.	.
Cc1ccsc1C(=O)Nc1nnc(-c2ccco2)o1	2.9	7.0	0.415*	10.6	-0.6
CCCCN(C)CCOc1ccccc1OCC	0.2	-0.1	0.065*	1.9	-2.8
CCN1/C(=C/C=C/c2oc3ccc4ccccc4c3[n+]2CC)Oc2ccc3ccccc3c21	10.6	.	0.685	.	11.0*
O=C(CCN1CCOCC1)NNC(=S)NC(=O)c1ccccc1	3.9	-14.6	0.528*	-4.2	-0.2
COC1C=CO[C@@]2(C)Oc3c(C)c(O)c4c(O)c(c(C=NN5CCN(C6CCCC6)CC5)c(O)c4c3C2=O)NC(=O)C(C)=CC=CC(C)C(O)C(C)C(O)C(C)C(OC(C)=O)C1C (stereo partly specified)	.	.	0.0705*	.	.
Cc1nonc1C(=O)NN=Cc1ccc([N+](=O)[O-])o1	.	.	0.5*	.	.
CCOc1ccc(C=NNC(=O)c2nnn(-c3nonc3N)c2-c2cccs2)cc1	.	.	0.695	.	.
CC1c2cccc(O)c2C(=O)C2C(=O)C3(O)C(=O)C(C(N)=O)C(=O)C(N(C)C)C3C(O)C21 (stereo unspecified)	.	.	0.068*	.	.
COc1cc(/C=C/C(O)=C/C(=O)/C=C/c2ccc(O)cc2)ccc1O	8.5	3.8	.	10.6	10.1*
CCC[C@@H](CN1CCC[C@H]1CN1C(N)=NC[C@H]1CC(C)C)N1C[C@@H](Cc2ccccc2)N(CCCC2CCCC2)C1=N	4.2	11.6	0.268*	1.0	2.7
NC(=NOC(=O)c1ccccc1Cl)c1ncc([N+](=O)[O-])s1	.	.	0.599	.	.
CN(C)c1ccc(/C=C/c2ccc3c4ccccc4ccc3[n+]2-c2ccccc2)cc1	.	-335.3	0.241*	17.5*	.
O=C(ON=C1CCCc2occc21)c1ccc(Cl)cc1Cl	.	.	0.722	.	.
Fc1cccc(/C=N/Nc2nncc3ccccc23)c1	0.3	8.3	.	3.1	1.4
Oc1c(Cl)cc(CN2CCCCC2)c2cccnc12	7.5	-0.6	.	.	10.8*
CC[C@]1(O)CC2CN(CCc3c([nH]c4ccccc34)[C@@](C(=O)OC)(c3cc4c(cc3OC)N(C)C3[C@@](O)(C(=O)OC)C(OC(C)=O)[C@]5(CC)C=CCN6CC[C@]43C65)C2)C1 (stereo partly specified)	.	.	0.673	.	.
Cc1cc([N+](=O)[O-])ccc1NC(=O)Nc1ccc(F)cc1F	3.0	0.4	0.51*	4.1	4.9
CC(C)CC(NC(=O)c1nc[nH]c1C(=O)N1CCc2ccccc2C1)C(=O)OCc1ccccc1 (stereo unspecified)	.	.	0.699	.	.
C#CCOCCOCCOCCNc1nc(N2CCN(C(=O)C(C(C)CC)n3cc(C(N)CO)nn3)CC2)nc(N2CCN(C(=O)C(C(C)CC)n3cc(C(N)Cc4ccc(O)cc4)nn3)CC2)n1 (stereo unspecified)	.	.	0.701	.	.
CCCC(c1nnnn1CS(=O)(=O)c1ccc(C)cc1)N1CCN(c2ccccc2)CC1 (stereo unspecified)	-0.9	12.8	0.766	3.4	2.6
CC1CN(C(C)CO)C(=O)Cc2cc(NC(=O)Nc3ccc(C(F)(F)F)cc3)ccc2OC1CN(C)S(=O)(=O)c1cn(C)cn1 (stereo unspecified)	.	.	0.695	.	.
O=C(/C=C1\C(=O)Nc2ccccc21)/C=C1\C(=O)Nc2ccccc21	.	2.1	0.509*	-0.7	.
O=C(NC(NC(=S)Nc1ccccc1O)C(Cl)(Cl)Cl)c1ccco1 (stereo unspecified)	9.0	-14.3	0.607	5.6	3.8
CCOC(=O)C1=C(C)NC(=O)NC1c1ccc([N+](=O)[O-])o1 (stereo unspecified)	-1.5	0.9	0.693	1.1	-1.8
SMILES	AddAB inh	Tat export inh	E coli growth-1	phage Ecoli inh	E coli growth-2
Cc1cc(C(C#N)c2ccc(Cl)cc2)c(Cl)cc1NC(=O)c1cc(I)cc(I)c1O (stereo unspecified)	8.4	-8.9	.	4.9	11.0*
CCn1cc(SCC(=O)NCc2ccc3c(c2)OCO3)c2ccccc21	-1.1	-18.2	0.701	2.7	1.5
CC(C)S(=O)(=O)c1csc(NC(=O)Nc2ccc(Cl)cc2)c1	6.8	0.6	0.474*	7.8	3.6
CC(C)C[C@@]12C(=O)N(c3ccc(Br)cc3)C(=O)N1C(c1ccc(Br)cc1)C1C(=O)N(C(C)(C)C)C(=O)C12 (stereo partly specified)	.	.	0.71	.	.
CCCCC1CC1C(NC(=O)c1ccco1)c1ccc(Cl)cc1 (stereo unspecified)	.	.	0.67	.	.
C=CCN1C(=O)[C@@H]2Cc3c([nH]c4ccccc34)C(c3ccc(O)cc3)N2C1=S (stereo partly specified)	1.2	4.5	0.0665*	.	-1.2
Oc1c(CN2CCN(c3ccccc3)CC2)cc(Br)c2cccnc12	9.0	5.4	0.465*	5.3	4.0
C=CCC(CC(=O)N(CCO)Cc1ccccc1)C(=O)NCC(OC(=O)C(CC=C)Cc1ccc(F)cc1)c1ccccc1 (stereo unspecified)	.	.	0.635	.	.
S=C(NCc1ccccc1)NCc1ccc(CNC(=S)NCc2ccccc2)cc1	1.5	-6.7	0.692	2.0	-0.2
CC(C)(C)C1C=C(C(=O)O)OC(OCc2ccc(CO)cc2)C1 (stereo unspecified)	.	.	0.691	.	.
O=C(C1=CC(c2ccc(C(F)(F)F)cc2)CC(OCc2ccc(CO)cc2)O1)N1CCOCC1 (stereo unspecified)	.	.	0.693	.	.
CCc1cccc2c(C(=O)COC(=O)c3ccccc3)c[nH]c12	1.9	1.3	0.09*	2.9	0.8
CCOC(=O)CC1c2ccc(C(F)(F)F)cc2S(=O)(=O)N1C(C)C (stereo unspecified)	.	.	0.69	.	.
CC1(C)CC[C@]2(C(=O)O)CC[C@]3(CO)C(=CCC4[C@@]5(C)CC(O)C(O)[C@@](C)(C(=O)O)C5CC[C@]43C)C2C1 (stereo partly specified)	.	.	0.67	.	.
Cn1c(NN=Cc2c[nH]c3ccccc23)nc2ccccc21	.	.	0.682	.	.
Nc1nc(-c2ccccn2)nc(N)c1Cc1ccc(Cl)cc1Cl	0.7	-8.5	0.357*	0.9	5.4
CC(C)CC1NC(=O)C(CO)NC(=O)c2cc([N+](=O)[O-])cc(I)c2OCCC(C(N)=O)NC1=O (stereo unspecified)	.	.	0.714	.	.
CN(C)C1C(=O)C(C(N)=O)=C(O)[C@@]2(O)C(=O)C3=C(O)c4c(O)ccc(Cl)c4C(O)C3CC12 (stereo partly specified)	.	.	0.063*	.	.
OC(c1cc(-c2ccc(C(F)(F)F)cc2)nc(C(F)(F)F)c1)C1CCCCN1 (stereo unspecified)	3.2	12.3	0.494*	7.4	6.2
CCCCCCCCCCCCCCCC[N+](C)(C)CCN(Cc1ccc(OC)cc1)c1ncccn1	1.1	53.6*	.	.	5.5
CC(=O)c1cccc(N(CC(=O)NCCc2ccccc2)C(=O)c2csnn2)c1	3.8	-6.5	0.534*	0.5	-0.4
Cc1cc(NC(=O)Nc2cccc([N+](=O)[O-])c2)no1	3.7	6.3	0.68	1.8	1.8
O=C1CC(c2ccc(S(=O)(=O)NC3CC3)cc2)CN1 (stereo unspecified)	3.0	-7.4	0.744	2.9	-1.0
CC1=C(C(=O)OCC2CCCO2)C(c2coc3ccc(Cl)cc3c2=O)C2=C(CCCC2=O)N1 (stereo unspecified)	0.6	-10.5	0.726	4.2	1.0
O=C(Nc1ccccc1)Nc1cccc(Cl)c1	5.0	-4.3	0.503*	9.7	4.6
CCC(CC)c1nnc(NC(=O)CCN2C(=O)c3ccccc3C2=O)s1	-0.2	3.2	0.757	2.1	-1.3

High-throughput results deposited in PubChem by several laboratories.
